SKN-1 inh = suppressors of acrylamide-induced Pgst-4::GFP reporter in worms, primary screen, SKN-1 inhibitor project, whole organism, uHTS, GFP/RFP fluorescence ratio, strain VP596; C. elegans VP596 Pgst-4::GFP/RFP ratio, 24 h; inhibition, % at 21.8 µM; 360,000 compounds, 0.49% hits;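 active means interference check ratio from 0.5 to 1.5 plus GFP to RFP signal ratio inhibition reaching or exceeding a fixed threshold, cut at about 30% in these data, passing the limit was not always enough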
GRIN3A LBD mod = binders of NR3A ligand-binding domain, primary screen, biophysical, differential scanning fluorimetry, uHTS; NR3A LBD differential scanning fluorimetry, Tm shift; 0% = protein alone, 100% = glycine-bound protein; Tm shift relative to glycine control, % at 25 µM; 340,000 compounds, 2.5% hits; AID 1259313, 2017;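 active means melting temperature shift of at least 10% of the positive control shift, at one fixed dose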
esBAF inh = Bmi1 luciferase reporter increase in mESCs, primary screen, esBAF inhibitor project, mouse ES cells, Bmi1 luciferase knock-in, single point; reporter increase, % at 12.5 µM; 24 h; 100% = twice the neutral-well signal; AID 602393, 2012; 350,000 compounds, 2% hits; in the data active means activation above about 40%;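 further: 0% = median of the plate's neutral control wells and 100% = double that signal; a rise in the Bmi1 reporter signal indicates esBAF inhibition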
SMARCA2 activ = SMARCA2 (BRM) function activators, primary screen, cell-based, luminescence, high throughput | activation, % at 9.1 µM | MG213 cells, MMTV-luciferase reporter, dexamethasone, overnight | AID 652017, 2013 | 370,000 compounds, 1% hits; in the data active means activation above about 7.8%;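 further: 0% = vehicle wells and 100% = reference activator wells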
Vif imaging = HIV Vif self-association inhibitors, primary screen, imaging, HEK293T, single point; HEK293T cells, Vif self-association by quenched fluorescence, 24 h; inhibition, % at 7.49 µM; 340,000 compounds, 0.35% hits; AID 602346, 2012; in the data active means inhibition above about 50%, passing the limit was not always enough
NadD block = inhibitors of S. aureus NadD, primary screen, biochemical, colorimetric, uHTS | purified NadD enzyme, colorimetric absorbance read-out | inhibition, % at 20 µM | 360,000 compounds, 0.78% hits; in the data active means inhibition above about 26%
The depositor's hits bear a star. Rows were chosen to be rich in hits. Some 5.2% of all compounds tested hit in one or more screens of this group.

COc1ccc(NC(=O)c2ccc(CNS(=O)(=O)c3cccc(OC)c3)cc2)cc1 was read as SKN-1 inh 7, GRIN3A LBD mod -10, esBAF inh -6, SMARCA2 activ -1, Vif imaging 35 and NadD block -5.
For Cc1ccc(NC(=O)CSc2nc(O)c(Cc3ccccc3)c(=O)n2-c2ccccc2)cc1 the results were SKN-1 inh 5, GRIN3A LBD mod -3, esBAF inh 25*, SMARCA2 activ -2, Vif imaging 2 and NadD block -1.
Cc1ccc(NCc2nc3ccccc3n2C)cc1 was read as SKN-1 inh 13, GRIN3A LBD mod 0, esBAF inh 72*, SMARCA2 activ 4, Vif imaging 5 and NadD block -3.
For Cc1cccc(N=c2oc3cc(O)ccc3cc2C(N)=O)c1 the results were SKN-1 inh 6, GRIN3A LBD mod -6, esBAF inh 58*, SMARCA2 activ 1, Vif imaging -6 and NadD block 9.
COC(=O)C[C@H]1C[C@H]2c3cc(NC(=O)c4cccnc4)ccc3O[C@H]2[C@@H](CO)O1 was read as esBAF inh 2.
Screening CC=Cc1ccc2n(c1=O)C[C@H]1[C@H](CO)[C@@H](C(=O)NCC3CC3)[C@@H]2N1S(=O)(=O)c1cn(C)cn1 (mixture of isomers) returned esBAF inh 3.
For CO[C@@H]1CN(C)C(=O)c2cc(NC(=O)Nc3ccccc3F)ccc2OC[C@H](C)N(CC2CC2)C[C@H]1C the results were esBAF inh 2.
`Oc1cccc2ccc(/C=C/c3ccccc3Br)nc12` gave SKN-1 inh 4, GRIN3A LBD mod 14*, esBAF inh 7, SMARCA2 activ 5, Vif imaging -6 and NadD block 2.
Screening Cc1noc(C)c1NC(=O)Nc1ccc2c(c1)C(=O)N([C@H](C)CO)C[C@H](C)[C@@H](CN(C)C(=O)Nc1ccccc1)OCCCC[C@@H](C)O2 returned esBAF inh 1.
For Cc1ccc2nc(NCc3ccccc3)c(C=O)c(=O)n2c1 the results were SKN-1 inh 4, GRIN3A LBD mod 14*, esBAF inh 0, SMARCA2 activ -1, Vif imaging -14 and NadD block 5.
For Cc1ccc(NS(=O)(=O)c2ccc(NC(=O)c3cccs3)cc2)cc1 the results were SKN-1 inh 0, GRIN3A LBD mod 20*, esBAF inh 22, SMARCA2 activ -1, Vif imaging 16 and NadD block 3.
For CNC[C@H]1Oc2ccc(NS(=O)(=O)c3ccc(Cl)cc3)cc2CC(=O)N([C@@H](C)CO)C[C@@H]1C the results were esBAF inh 3.
For COc1cc2cc3c(N)c(C(=O)Nc4sc(C)c(C)c4C#N)sc3nc2cc1OC the results were SKN-1 inh -3, GRIN3A LBD mod 19*, esBAF inh 4, SMARCA2 activ -3, Vif imaging -7 and NadD block 8.
Screening CC(C)Cc1ccc(-c2cc3nc(NCCOc4ccccc4)ccn3n2)cc1 returned SKN-1 inh -7, esBAF inh 58*, SMARCA2 activ 1 and NadD block 5.
Screening COc1ccc2nc3n(c(=O)c2c1)-c1cc2ccccc2cc1C(=O)NC3Cc1ccc(O)cc1 (stereo not given) returned SKN-1 inh -1, esBAF inh -3, SMARCA2 activ -5, Vif imaging 2 and NadD block 17.
`CC(C)NC(=O)N(C)C[C@H]1Oc2cc(C#CC3CC3)ccc2S(=O)(=O)N([C@H](C)CO)C[C@@H]1C` gave esBAF inh -3.
`O=C(CN(C(=O)Cn1nnc(-c2ccc(F)cc2)n1)C1CCCC1)NC1CCCC1` gave SKN-1 inh 9, GRIN3A LBD mod 0, esBAF inh -5, SMARCA2 activ -3, Vif imaging 67* and NadD block -7.

Source: PubChem BioAssay (several laboratories)
